Results filed as inconclusive are left out. Where a call stands in place of a potency, no number is given. Activity calls are given as the source filed them. Calls come from the whole dose curve.
Target: 5-hydroxytryptamine receptor 2A (Homo sapiens) (UniProt P28223)
Experiment: 5-hydroxytryptamine receptor 2A (HTR2A) small molecule antagonists, cell-based qHTS assay (AID 1963586); note: nearly all actives have a fitted effect of over 45% in size
Settings: HTR2A-CHO cells, DOI-induced calcium flux, fluorescence; series mostly up to 61.5 µM
Excerpt: National Center for Advancing Translational Sciences [NCATS]
Division of Preclinical Innovation [DPI]
U.S. Environmental Protection Agency [EPA]
National Institutes of Environmental Health Sciences [NIEHS]
National Toxicology Program [NTP]
U.S. Food and Drug Administration [FDA]
The HTR2A receptor is a subtype of the 5-HT2 receptor that belongs to the serotonin receptor family and is a G protein-coupled receptor (GPCR). The HTR2A-CHO cell line stably expressing human 5-hydroxytryptamine receptor 2A (HTR2A) can be used for screening antagonists of interactions between 5-HT2 and its ligands. The HTR2A-CHO calcium flux assay is a homogeneous fluorescence-based assay for detecting the intracellular calcium level using FDSS kinetic plate reader system.
Tox21 Assay Protocol Summary:
HTR2A-CHO cells were dispensed at 2000 cells/3uL/well in 1536-well black-clear bottom plates using a Multidrop Dispenser. After the assay plates were incubated at a 37 C/5% CO2 incubator for 18 h, 3 uL of Dye Loading Buffer was transferred to the assay plate by a Flying Reagent Dispenser. The assay plates were incubated at 37 C for 1h. For antagonist mode, 23 nL of compounds dissolved in DMSO, positive controls or DMSO only was transferred to the assay plate by a pin tool. After 5 min incubation at room temperature, 1.5 uL of 4-Iodo-2,5-dimethoxy-alpha-methylbenzeneethanamine hydrochloride (DOI) at 4nM was added to each well. The fluorescence intensity in the plates was measured using FDSS 7000EX kinetic plate reader for 3 min at 1 sec intervals.
Potency is the fitted concentration of half-maximal effect.

Chain of 5-hydroxytryptamine receptor 2A (Homo sapiens) (P28223 whole entry, looked up): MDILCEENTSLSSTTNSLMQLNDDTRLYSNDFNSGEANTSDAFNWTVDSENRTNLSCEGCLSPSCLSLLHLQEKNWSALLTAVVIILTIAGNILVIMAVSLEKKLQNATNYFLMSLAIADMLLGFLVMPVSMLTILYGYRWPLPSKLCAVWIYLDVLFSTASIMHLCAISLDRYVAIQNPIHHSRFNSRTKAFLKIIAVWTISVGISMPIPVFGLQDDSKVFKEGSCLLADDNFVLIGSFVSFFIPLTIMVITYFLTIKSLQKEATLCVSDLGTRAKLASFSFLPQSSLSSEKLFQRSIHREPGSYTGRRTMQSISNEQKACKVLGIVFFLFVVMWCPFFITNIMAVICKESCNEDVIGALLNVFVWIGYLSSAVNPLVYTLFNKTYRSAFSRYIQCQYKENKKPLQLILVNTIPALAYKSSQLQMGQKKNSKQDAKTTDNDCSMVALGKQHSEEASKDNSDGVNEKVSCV

| SMILES | Potency |
| --- | --- |
| Oc1ccc2c(c1)OCO2 | inactive |
| CCN(CC)C(=O)Nc1ccc(OCC(O)CNC(C)(C)C)c(C(C)=O)c1 (stereo not given) | inactive |
| c1ccc(COCc2ccccc2)cc1 | inactive |
| Nc1ccc(C(=O)OCCCOC(=O)c2ccc(N)cc2)cc1 | inactive |
| CCCCCCCCCCCC(=O)Cl | inactive |
| CCCCCCCCCCc1ccccc1 | inactive |
| CC1=CP(=O)(c2ccccc2)CC1 (stereo not given) | inactive |
| O=C(O)Cc1c(Cl)ccc(Cl)c1Cl | inactive |
| Clc1nc(C(Cl)(Cl)Cl)c(Cl)c(Cl)c1Cl | inactive |
| c1cnc2c(n1)CCCC2 | inactive |
| CC=C(Cl)Cl | inactive |
| CNC(=O)c1ccccc1Sc1ccc2c(/C=C/c3ccccn3)n[nH]c2c1 | inactive |
| CCC1C(=O)OCC1Cc1cncn1C (stereo not given) | inactive |
| Clc1ccnc(Cl)n1 | inactive |
| CN1CC(=O)NC1=N | inactive |
| CCCCCCCCCCCCCCC1CO1 (stereo not given) | inactive |
| C/C=C/C=C/CCCCCCCO | inactive |
| O=C(O)CCC(=O)c1ccc(-c2ccccc2)cc1 | inactive |
| COc1cc2c(cc1OC)CN(C(=O)[C@H](C)N[C@@H](CCc1ccccc1)C(=O)O)[C@H](C(=O)O)C2 | inactive |
| CC(=O)NCCCCCC(=O)O | inactive |

| SMILES | Potency |
| --- | --- |
| C=CC(C)(O)CCCC(C)CCCC(C)CCCC(C)C (stereo not given) | inactive |
| COC(=O)C1=C(C)NC(C)=C(C(=O)OCCN2CCN(C(c3ccccc3)c3ccccc3)CC2)C1c1cccc([N+](=O)[O-])c1 (stereo not given) | 8180 nM (active) |
| CC1=C2[C@@H]([C@H](C)CC[C@H]2/C=C(\C)C(=O)O)[C@H](O)C1 | inactive |
| C=C(C)c1ccccc1 | inactive |
| OCCCCC(O)CO (stereo not given) | inactive |
| CCCCCCCCCC#N | inactive |
| CC1=CC(O)CC(C)(C)C1 (stereo not given) | inactive |
| CCc1cccc(CC)c1N(COC)C(=O)CS(=O)(=O)O | inactive |
| CCCCCCCCCOC(=O)c1ccccc1C(=O)OCCCCCCCCC | inactive |
| O=C(O)c1ccc(Cl)cc1Cl | inactive |
| CCOC(=O)CC(C)O (stereo not given) | inactive |
| CN1CCN(Cc2cc(-c3ccc4[nH]c(=O)oc4c3)co2)[C@@H](c2ccc(F)cc2)C1 | inactive |
| CCCCCN=C(N)N/N=C/c1c[nH]c2ccc(OC)cc12 | 32.6 nM (active) |
| CCCCCCCC(C)=O | inactive |
| CCOc1ccc([N+](=O)[O-])cc1 | inactive |
| CCCCCCCC[Si](OCC)(OCC)OCC | inactive |
| CCCCC/C=C/CC(=O)OC | inactive |
| C=CC(C)(CCC=C(C)C)OC(=O)c1ccccc1 (stereo not given) | inactive |
| Oc1ccc(C2CNCCc3c2cc(O)c(O)c3Cl)cc1 (stereo not given) | 259 nM (active) |
| O=C(NCC1CN(c2ccc(N3CCOCC3=O)cc2)C(=O)O1)c1ccc(Cl)s1 (stereo not given) | inactive |

From PubChem BioAssay (Tox21)
